Measured values from PubChem BioAssay (NCATS).
Results filed as inconclusive are left out. Entries that show only a call come without a potency. Values without a mark were called inactive. Calls of active or inactive are those of the source. Calls follow the shape of the dose curve; as a rule, active = well fitted cell-killing curve with a large enough effect; inconclusive = small, poorly fitted or top-dose-only effect, or effect the other way; inactive = no such curve, though single readings can be large or run the other way.

Legend:
[1] = Viability qHTS for spleen associated tyrosine kinase inhibitor (SYKi) naive MV4-11 cells (AID 1963823); also: nearly all actives have a fitted effect of over 40% in size
In short: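 Compounds were dispensed acoustically onto plates, MV4-11 cells (SYKi-naive) added at 500 per well, and plates incubated 72 hr at 37 C. CellTiter-Glo was added and luminescence measured after 10 min.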

[2] = Viability qHTS for spleen associated tyrosine kinase inhibitor (SYKi) drug resistant MV4-11 cells (AID 1963824); also: nearly all actives have a fitted effect of over 35% in size
In short: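 SYK-inhibitor-resistant MV4-11 AML cells were seeded at 500 per well onto compound and cultured 72 hours (37 °C, 5% CO2). CellTiter-Glo was then added, and after 10 min at room temperature, luminescence gave viability.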
Potency is read from the fitted curve at half-maximal effect.

SMILES	Potency [1]	Potency [2]	viability (% of control) [1]	viability, % of control [2]
C=CC(C)(O)CO[C@@H]1O[C@H](CO)[C@@H](O)[C@H](O)[C@H]1O (stereo partly drawn)	inactive	inactive		
COc1cc(C(=O)OC[C@H]2O[C@H](O[C@@]3(CO)O[C@@H](CO)[C@H](O)[C@H]3O)[C@H](O)[C@@H](O)[C@@H]2O)ccc1O	inactive	inactive		
N#Cc1ccc2ncnc(NCCc3ccccc3)c2c1	8.2 µM (active)	4.11 µM (active)		
C[C@@H]1C(=O)OC[C@H]2C(C(=O)O)=C[C@@H]3CC(C)(C)C[C@]312	inactive	inactive		
CC(C)CCC1(O)C(=O)C(C)(C)C(O[C@@H]2O[C@H](CO)[C@@H](O)[C@H](O)[C@H]2O)C(C)(C)C1O (stereo partly drawn)	inactive	inactive		
CC1CC(O)CC(C)(C)C1(O)CCO (stereo not drawn)	inactive	inactive		
CC(C)=CC[C@H]1O[C@]2(O)C([C@H]3CCC4[C@@]5(C)CC[C@H](O[C@@H]6O[C@H](CO)[C@H](O)[C@H](O[C@@H]7O[C@H](CO)[C@@H](O)[C@H](O)[C@H]7O)[C@H]6O[C@@H]6O[C@@H](C)[C@H](O)[C@@H](O)[C@H]6O)C(C)(C)C5CC[C@@]4(C)[C@]3(C)[C@H]2O)[C@@]1(C)O (stereo partly drawn)			84.2% [at 9.25 µM]	80.7% [at 9.25 µM]
CC(C)=C1CC2[C@](C)(CC[C@@H](OC(=O)C3(C)OC3C)[C@@]2(C)O)CC1=O (stereo partly drawn)	inactive	inactive		
CC(C)n1nc(-c2ccc(NC(=O)Nc3cccc(C(F)(F)F)c3)cc2)c2c(N)ncnc21	inactive	inactive		
CCN[C@@H]1C[C@H](N)[C@@H](O[C@H]2OC(CN)=CC[C@H]2N)[C@H](O)[C@H]1O[C@H]1OC[C@](C)(O)[C@H](NC)[C@H]1O	inactive	inactive		
COC(=O)C1=CO[C@@H](O[C@@H]2O[C@H](CO)[C@@H](O)[C@H](O)[C@H]2O)[C@@H]2[C@@H](CO)[C@@H](O)C(O)[C@H]12 (stereo partly drawn)	inactive	inactive		
COc1cc(/C=C/C(=O)O[C@@H]2C[C@@](O)(C(=O)O)C[C@@H](O)[C@@H]2O)ccc1O	inactive	inactive		
Nc1ncnc2c1c(-c1ccc(Oc3ccccc3)cc1)cn2C1CCCC1	0.366 µM (active)	1.03 µM (active)		
CC(O)C(O)/C=C/C=C/C(=O)O[C@@H]1C=C2COC(=O)[C@]2(O)[C@@]2(C)CCCC(C)(C)C12 (stereo partly drawn)	inactive	inactive		
